# Results as given in PubChem BioAssay.
# Activity calls are given as the source filed them.
# What was measured:
# Albumin (Bos taurus) = Albumin (Bos taurus) (UniProt P02769); experiment: compounds binding labelled BSA control protein – biochemical, small-molecule microarray, Alexa647 label, 635/667 nm fluorescence, artefact control for SMM control protein annotation, profiling panel (AID 1118); conditions: BSA-A647 binding, fluorescence 635 nm, higher = more signal;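 further: score merges 667 nm emission intensity and signal-to-noise per printed compound spot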
# Albumin (Bos taurus), sequence (P02769 whole entry, looked up): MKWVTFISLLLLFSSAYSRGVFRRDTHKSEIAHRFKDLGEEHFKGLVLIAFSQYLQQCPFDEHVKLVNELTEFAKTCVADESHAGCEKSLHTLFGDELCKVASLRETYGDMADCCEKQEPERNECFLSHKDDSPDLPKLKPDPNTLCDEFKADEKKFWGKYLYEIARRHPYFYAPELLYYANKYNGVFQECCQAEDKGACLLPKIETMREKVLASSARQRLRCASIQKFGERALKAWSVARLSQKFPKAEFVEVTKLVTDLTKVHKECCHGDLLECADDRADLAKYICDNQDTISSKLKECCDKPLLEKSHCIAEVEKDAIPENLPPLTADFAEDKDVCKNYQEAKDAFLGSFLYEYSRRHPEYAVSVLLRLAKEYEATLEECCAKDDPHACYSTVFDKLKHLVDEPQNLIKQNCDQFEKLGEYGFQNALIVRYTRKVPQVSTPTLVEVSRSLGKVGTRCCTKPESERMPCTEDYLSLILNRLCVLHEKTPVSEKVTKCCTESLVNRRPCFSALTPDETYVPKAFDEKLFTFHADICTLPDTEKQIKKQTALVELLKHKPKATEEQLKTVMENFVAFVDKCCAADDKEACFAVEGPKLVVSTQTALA
# [1] = probe aXIP binding to arrayed compounds – biochemical, NeuroSMM set, 635/667 nm fluorescence, primary screen (AID 1119); conditions: small-molecule microarray, higher = more signal, called active from +8 up or from −8 down;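 further: probe is the protein aXip251-270 applied at 1 µg/mL to compound-printed slides; binding of probe to printed compounds measured as 667 nm fluorescence plus signal to noise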
# [2] = probe aNOTCH3 binding on compound microarray – biochemical, small-molecule microarray, 635/667 nm fluorescence, primary screen (AID 1120); conditions: higher = more signal;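 further: probe is a biotin-tagged antibody raised against NOTCH3 rather than NOTCH3 protein; score merges spot fluorescence near 667 nm with spot signal to noise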
# [3] = probe aNOTCH2 binding on compound microarray – biochemical, small-molecule microarray, 635/667 nm fluorescence, primary screen (AID 1121); conditions: higher = more signal;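 further: score merges feature fluorescence read at 667 nm with its signal to noise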
# [4] = molecular target: Carbonic anhydrase 2 (Homo sapiens) (UniProt P00918); experiment: compounds binding carbonic anhydrase 2 – biochemical, small-molecule microarray, Alexa647-labelled CAII, profiling panel (AID 1122); conditions: CAII-A647 binding fluorescence, higher = more signal
# [5] = COS7 lysate on small-molecule microarray, probe aHis, 635 nm (AID 1123); conditions: COS7 cell lysate, fluorescence, higher = more signal;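 further: z-score combines 667nm fluorescence intensity with signal-to-noise per printed compound spot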
# [6] = probe aLAP1 signal on lysate-treated microarray – cell lysate, small-molecule microarray, COS7 lysate, primary screen (AID 1124); conditions: probe aLAP1, fluorescence, higher = more signal;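 further: lysate comes from COS7 cells expressing LAP1 and is applied at 0.3 µg/mL; score merges spot fluorescence near 667 nm with signal-to-noise over triplicate slides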
# Sam68 (KHDRBS1) = experiment: compounds binding KHDRBS1 protein – biochemical, small-molecule microarray, 635 nm fluorescence, primary screen (AID 1125); conditions: higher = more signal;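 further: score merges 667 nm channel intensity with signal to noise over triplicate slides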
# [7] = system: Chordin-like protein 2 (CHRDL2); experiment: compounds binding chordin-like 2 – biochemical, small-molecule microarray, 635 nm fluorescence, primary screen (AID 1126); conditions: fluorescence 635 nm, higher = more signal;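 further: printed compound slides probed with Chrdl2 protein at 4 µg/mL for 1 h at 4 C; score merges 667 nm emission intensity with signal to noise over three replicate slides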
# [8] = molecular target: Concanavalin-A (Canavalia ensiformis) (UniProt P02866); experiment: compounds binding concanavalin A lectin – biochemical, small-molecule microarray, Alexa647 label, 635 nm, artefact control for SMM control protein annotation, primary screen (AID 1127); conditions: ConA-A647 binding fluorescence, higher = more signal;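 further: z combines 667 nm emission intensity with signal-to-noise across three replicate slides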
# Concanavalin-A (Canavalia ensiformis), sequence (P02866 whole entry, looked up): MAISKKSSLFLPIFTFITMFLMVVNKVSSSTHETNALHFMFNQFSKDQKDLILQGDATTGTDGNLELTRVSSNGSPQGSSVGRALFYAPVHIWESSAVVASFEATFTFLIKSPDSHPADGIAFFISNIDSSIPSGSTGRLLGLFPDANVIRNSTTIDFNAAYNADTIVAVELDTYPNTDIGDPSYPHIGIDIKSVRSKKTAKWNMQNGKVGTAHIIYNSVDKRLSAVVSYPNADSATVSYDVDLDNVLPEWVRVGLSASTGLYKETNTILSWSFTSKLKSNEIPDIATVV
# [9] = compounds binding Alexa647 anti-His antibody – biochemical, small-molecule microarray, 635 nm fluorescence, artefact control for SMM control protein annotation, primary screen (AID 1128); conditions: higher = more signal;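 further: score merges feature fluorescence with signal-to-noise for each printed compound spot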
# [10] = system: Human papillomavirus type 1a E7 protein (residues 1-88); experiment: HPV1a E7 small-molecule binders, primary screen, biochemical, small-molecule microarray, residues 1-88, 635 nm (AID 1129); conditions: small-molecule microarray binding, fluorescence 635 nm; higher = more signal
# [11] = molecular target: Focal adhesion kinase 1 (Homo sapiens) (UniProt Q05397); experiment: PTK2 protein binding on printed compound slides – biochemical, small-molecule microarray, 635/667 nm fluorescence, BSA, DTT, primary screen (AID 1130); conditions: 635 nm fluorescence, higher = more signal;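 further: composite of spot emission at 667 nm and signal to noise over triplicate slides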
# Focal adhesion kinase 1 (Homo sapiens), sequence (Q05397 whole entry, looked up): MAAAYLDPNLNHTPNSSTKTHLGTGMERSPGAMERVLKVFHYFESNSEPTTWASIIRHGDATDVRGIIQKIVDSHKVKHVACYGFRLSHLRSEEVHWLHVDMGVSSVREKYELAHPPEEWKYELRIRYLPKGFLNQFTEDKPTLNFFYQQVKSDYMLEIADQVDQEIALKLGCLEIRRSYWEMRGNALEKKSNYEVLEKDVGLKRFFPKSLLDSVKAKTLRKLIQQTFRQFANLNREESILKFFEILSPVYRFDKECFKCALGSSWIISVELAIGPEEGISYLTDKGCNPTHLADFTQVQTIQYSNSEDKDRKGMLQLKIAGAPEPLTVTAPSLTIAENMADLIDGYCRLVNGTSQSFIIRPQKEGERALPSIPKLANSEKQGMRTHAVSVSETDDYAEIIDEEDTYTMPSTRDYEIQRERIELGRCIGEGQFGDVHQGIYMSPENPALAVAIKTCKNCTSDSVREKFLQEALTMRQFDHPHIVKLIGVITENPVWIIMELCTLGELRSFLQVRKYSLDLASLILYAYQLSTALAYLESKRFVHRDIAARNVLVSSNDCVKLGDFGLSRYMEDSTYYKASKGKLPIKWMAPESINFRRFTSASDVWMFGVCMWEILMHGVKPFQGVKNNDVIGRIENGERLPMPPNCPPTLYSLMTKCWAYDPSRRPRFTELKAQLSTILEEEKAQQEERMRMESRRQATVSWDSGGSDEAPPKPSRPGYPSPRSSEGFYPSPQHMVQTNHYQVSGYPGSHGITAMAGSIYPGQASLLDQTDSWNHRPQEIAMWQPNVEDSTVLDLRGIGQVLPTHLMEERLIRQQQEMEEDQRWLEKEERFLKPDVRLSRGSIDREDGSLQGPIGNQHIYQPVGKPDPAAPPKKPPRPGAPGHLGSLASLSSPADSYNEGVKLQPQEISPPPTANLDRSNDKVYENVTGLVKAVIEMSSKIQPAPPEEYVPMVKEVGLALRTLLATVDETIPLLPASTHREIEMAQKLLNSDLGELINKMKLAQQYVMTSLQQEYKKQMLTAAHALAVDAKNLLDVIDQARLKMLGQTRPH
# [12] = system: Fibrinogen (Alexa647-labelled); experiment: Alexa647-fibrinogen binding to printed small molecules – biochemical, small-molecule microarray, 635/667 nm fluorescence, artefact control for SMM control-protein annotation, profiling panel (AID 1131); conditions: fibrinogen-A647 binding fluorescence, higher = more signal;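 further: z-score merges 667 nm fluorescence with per-spot signal-to-noise over triplicate slides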
# [13] = molecular target: Follistatin (Homo sapiens) (UniProt P19883); experiment: FST protein binding to printed compounds – biochemical, small-molecule microarray, 635/667 nm fluorescence, primary screen (AID 1132); conditions: 635 nm fluorescence, higher = more signal
# Follistatin (Homo sapiens), sequence (P19883 whole entry, looked up): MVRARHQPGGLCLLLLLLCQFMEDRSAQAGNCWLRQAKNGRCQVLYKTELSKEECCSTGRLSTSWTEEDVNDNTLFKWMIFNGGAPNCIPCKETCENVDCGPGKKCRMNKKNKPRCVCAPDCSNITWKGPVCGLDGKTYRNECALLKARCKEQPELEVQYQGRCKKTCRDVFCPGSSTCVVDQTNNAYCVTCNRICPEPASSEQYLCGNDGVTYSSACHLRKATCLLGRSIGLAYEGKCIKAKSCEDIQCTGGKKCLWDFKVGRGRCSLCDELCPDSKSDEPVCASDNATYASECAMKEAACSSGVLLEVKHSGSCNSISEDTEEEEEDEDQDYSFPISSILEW
# [14] = molecular target: Fibroblast growth factor 2 (Homo sapiens) (UniProt P09038); experiment: basic fibroblast growth factor binding to printed compounds – biochemical, small-molecule microarray, 635/667 nm fluorescence, primary screen (AID 1133); conditions: FGF2, fluorescence 635/667, higher = more signal
# Fibroblast growth factor 2 (Homo sapiens), sequence (P09038 whole entry, looked up): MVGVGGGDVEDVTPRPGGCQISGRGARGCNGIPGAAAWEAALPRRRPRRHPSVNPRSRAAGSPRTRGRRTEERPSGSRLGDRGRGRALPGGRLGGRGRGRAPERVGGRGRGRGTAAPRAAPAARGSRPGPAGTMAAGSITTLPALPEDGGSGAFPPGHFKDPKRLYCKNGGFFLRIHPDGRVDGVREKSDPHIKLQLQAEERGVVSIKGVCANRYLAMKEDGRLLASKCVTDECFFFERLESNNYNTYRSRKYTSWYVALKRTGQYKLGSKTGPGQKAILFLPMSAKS
# [15] = JC-1 mitochondrial potential readout, lung cancer cells – cell-based, A549, JC-1 fluorescence, basal, 24 h, 100 nL, profiling panel (AID 1138); conditions: higher = more signal;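 further: A549 lung adenocarcinoma cells under basal conditions with no added stimulus; test concentration not given here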
# Lefty1 = Lefty1 protein binding to printed compounds – biochemical, small-molecule microarray, 635/667 nm fluorescence, primary screen (AID 1139); conditions: fluorescence 635/667, higher = more signal
# [16] = system: wheat germ agglutinin (Triticum aestivum), Alexa647-labelled; experiment: Alexa647-WGA lectin binding to printed small molecules – biochemical, small-molecule microarray, 635/667 nm fluorescence, artefact control for SMM control-protein annotation, profiling panel (AID 1140); conditions: WGA-A647 binding, 635 nm fluorescence, higher = more signal;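 further: score merges 667 nm feature emission with signal to noise over triplicate slides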
# [17] = molecular target: Luciferin 4-monooxygenase (Photinus pyralis) (UniProt P08659); experiment: inhibition of purified Photinus pyralis luciferase – biochemical, luminescence, purified enzyme, 2006 set, primary screen (AID 1141); conditions: purified firefly luciferase, SteadyGlo luminescence, 30 min; higher = more signal, called active from +8 up or from −8 down;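 further: cell-free assay with purified firefly luciferase at 100 ng per well in PBS; test concentration not given here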
# Luciferin 4-monooxygenase (Photinus pyralis), sequence (P08659 whole entry, looked up): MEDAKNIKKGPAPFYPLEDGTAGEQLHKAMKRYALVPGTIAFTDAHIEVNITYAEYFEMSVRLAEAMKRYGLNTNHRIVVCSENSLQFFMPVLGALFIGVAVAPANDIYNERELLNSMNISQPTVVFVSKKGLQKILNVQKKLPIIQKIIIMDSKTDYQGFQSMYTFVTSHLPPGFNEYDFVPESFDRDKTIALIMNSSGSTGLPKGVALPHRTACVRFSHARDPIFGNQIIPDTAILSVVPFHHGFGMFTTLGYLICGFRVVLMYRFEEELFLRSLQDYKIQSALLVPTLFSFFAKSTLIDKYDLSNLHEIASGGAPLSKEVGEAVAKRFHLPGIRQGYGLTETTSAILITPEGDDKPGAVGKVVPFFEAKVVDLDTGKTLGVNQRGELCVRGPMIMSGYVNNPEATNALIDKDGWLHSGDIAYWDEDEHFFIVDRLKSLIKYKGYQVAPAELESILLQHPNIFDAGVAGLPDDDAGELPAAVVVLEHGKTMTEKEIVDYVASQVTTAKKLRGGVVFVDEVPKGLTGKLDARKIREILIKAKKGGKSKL
Structure (SMILES),composite z-score (Albumin (Bos taurus)),composite Z-score [1],composite z-score [2],composite z-score [3],composite z-score [4],composite z-score [5],composite z-score [6],composite z-score (Sam68 (KHDRBS1)),composite z-score [7],composite z-score [8],composite z-score [9],composite z-score [10],composite z-score [11],composite z-score [12],composite z-score [13],composite z-score [14],z-score [15],composite z-score (Lefty1),composite z-score [16],z-score [17]
CC(C)C[C@@H]1NC(=O)[C@@]23C(=O)N[C@@H](Cc4ccccc4)C2[C@H](C)[C@@]2(C)O[C@H]2C3/C=C/C/C=C\CNC(=O)CNC1=O (stereo not given in full),0.0829,-0.568 (inactive),-0.0869,-0.14,0.719,0.283,0.0471,0.613,0.322,0.423,0.256,0.088,-0.0353,0.177,0.929,0.766,-0.0173,0.938,0.375,-0.321 (inactive)
C#CCN1[C@@H](Cc2ccccc2)C(=O)O[C@H](Cc2ccccc2)[C@@H]1/C=C/C1CC1,-0.215,0.196 (inactive),0.0999,-0.126,0.486,0.92,-0.103,0.713,0.646,-0.741,1.3,1.01,0.0423,-0.287,1.27,0.43,4.04,1.1,0.884,-0.415 (inactive)
CC(C)=CCCC=C(C)C(O)C1C=CC2C(=O)N(c3ccccc3)C(=O)C2N1Nc1ccc(C#N)cc1 (stereo not given),0.976,-0.213 (inactive),0.518,-0.157,0.596,2.34,1.54,1.03,0.173,1.11,1,1.21,0.901,0.972,1.31,0.333,-0.902,0.507,1.06,-1.32 (inactive)
CN(C)CCCCNC(=O)[C@H]1C[C@H]2C(=O)NCC(=O)N2[C@H]1c1ccc(O)cc1,-0.411,0.312 (inactive),-0.368,-0.13,0.712,0.0967,-0.537,-0.714,0.367,0.342,0.489,-0.791,-0.424,-0.473,0.481,0.304,-0.124,0.057,1.08,0.836 (inactive)
CC1CC/C=C\[C@H]2OC34C=CCN(c5ccc6ccccc6c5)C(=O)[C@H]3N(C(C)CO)C(=O)[C@@H]4C2C(=O)O1 (stereo not given in full),-0.333,-0.105 (inactive),-0.226,-0.181,0.725,-0.976,0.105,-0.849,-0.837,-0.654,0.0166,-1.72,-0.785,-1.17,-0.69,-0.911,0.838,-0.546,-0.946,-1.2 (inactive)
COc1ccc([Si](C)(C)[C@@H]2[C@@H](CC(=O)N3Cc4ccccc4C[C@H]3CO)O[C@]3(C(=O)N(Cc4ccc(N5CCOC5=O)cc4)c4ccccc43)[C@H]2C)cc1,-0.289,1.54 (inactive),0.0803,-0.128,0.624,1.12,0.313,1.27,1.26,1.16,1.74,0.986,0.239,0.55,1.32,1.49,0.138,1.53,0.914,-0.912 (inactive)
O=C1NC(=O)C2C1C=CC(C(O)c1ccc([N+](=O)[O-])cc1)N2Nc1ccccn1 (stereo not given),-0.494,-0.267 (inactive),-0.173,-0.0843,0.265,0.555,0.0223,-0.413,0.472,-0.257,0.753,0.175,-0.329,0.0114,-0.12,-0.163,-0.0893,-0.262,-0.0047,-1.48 (inactive)
Cc1ccc(S[C@]2(C(=O)NC(C)C)CC(=O)N(C3CCCCC3)[C@@H]2c2ccc(CO)cc2I)cc1,0.529,0.339 (inactive),0.0488,-0.0727,0.645,2.6,0.487,1.28,-0.325,1.11,0.362,1.11,0.414,0.703,1.21,0.396,1.04,0.964,0.0189,0.571 (inactive)
CN1C(=O)C2C(C1=O)C1C=C(CCCO)C2C(C2CC2)N1Cc1cccc(OC(F)(F)F)c1 (stereo not given),1.04,0.35 (inactive),0.0934,-0.023,0.911,2.55,0.956,1.3,-0.535,0.983,1.37,0.925,1.35,0.0349,-0.0603,-0.862,-0.198,0.0613,1.04,-0.478 (inactive)
C=CCNC(=O)[C@H]1[C@@H]2C(=O)O[C@@H](c3ccccc3)[C@@H](c3ccccc3)N2[C@@H](c2ccccc2OCCO)[C@]12C(=O)N(C(=O)OCCOC)c1ccc(C#Cc3ccc(OC)cc3)cc12,0.621,-0.0052 (inactive),-0.0613,-0.146,0.609,1.94,1.1,1.24,0.0718,1.11,0.63,1.19,0.723,0.732,0.406,0.235,-0.844,0.407,0.924,-1.05 (inactive)
O=C1O[C@@H](c2ccccc2)[C@@H](c2ccccc2)N2[C@@H](c3ccc(OCCO)cc3)[C@]3(C(=O)Nc4ccc(C#CCCO)cc43)[C@@H](C(=O)O)[C@H]12,0.559,0.919 (inactive),0.955,0.516,0.746,2.2,0.636,1.28,1.02,1.15,2.76,1.14,0.453,0.95,1.11,0.871,0.329,0.45,1.14,-1.71 (inactive)
O=C(NCc1ccc(F)cc1)[C@H]1C[C@H]2C(=O)N3CCC[C@H]3C(=O)N2[C@H]1c1ccc(O)cc1,-1.3,0.081 (inactive),-0.303,-0.198,-0.0109,-0.136,1.09,-0.732,0.857,0.72,-0.279,-0.825,-0.753,0.137,0.699,0.75,-0.0591,-0.557,-0.554,-0.0877 (inactive)
C=C(C)[C@@H]1CC=C(C(O)C2C=CC3C(=O)N(c4ccccc4)C(=O)C3N2Nc2ccc([N+](=O)[O-])cc2)CC1 (stereo not given in full),0.83,0.115 (inactive),0.0254,0.09,0.558,2.92,0.22,1.32,0.077,0.246,0.594,1.27,0.0881,0.995,1.15,0.269,-1.55,1.41,0.963,0.158 (inactive)
CC(C)NC(=O)[C@@]1(c2ccc([N+](=O)[O-])cc2)CC(=O)N(CC23CC4CC(CC(C4)C2)C3)[C@@H]1c1ccc(CO)cc1,0.0436,0.655 (inactive),1.07,0.427,0.195,2.79,0.885,1.29,1.21,1.12,0.999,1.18,0.601,0.948,1.35,1.55,-0.237,1.51,0.738,0.346 (inactive)
O=C1O[C@@H](c2ccccc2)[C@@H](c2ccccc2)N2[C@@H](c3ccccc3OCCO)[C@]3(C(=O)Nc4ccc(C#CCCO)cc43)[C@@H](C(=O)NC[C@H](O)c3ccccc3)[C@H]12,0.366,0.45 (inactive),0.307,0.255,0.557,2.25,1.31,1.28,0.454,1.12,1.32,1.25,1.06,0.847,1.27,0.835,-0.928,0.831,0.891,0.808 (inactive)
COC(=O)[C@@]1(Cc2ccccc2)[C@H]2c3cc(C(=O)N(C)C)n(Cc4ccc(C(F)(F)F)nc4)c3C[C@H]2CN1C(=O)c1ccccc1,0.463,-0.031 (inactive),0.39,0.329,0.849,3.31,0.427,1.3,-0.43,0.715,0.0389,1.29,0.74,1.01,0.714,-0.428,0.353,-0.655,0.736,2.32 (inactive)
CN1C(=O)C2C(C3CC3)C=C3CN(Cc4cccc(Cl)c4)[C@@H]([C@@H](O)Cc4ccccc4)C3C2C1=O (stereo not given in full),0.363,0.996 (inactive),0.147,-0.104,0.225,1.17,-0.0531,1.3,0.231,1.06,0.162,1.18,1.09,0.862,0.662,0.845,1.35,1.45,0.344,-0.785 (inactive)
CN(C)CCCNC(=O)[C@@H]1c2ccccc2C(=O)N(Cc2ccccc2C(F)(F)F)[C@H]1c1ccc(CO)cc1,0.334,0.0871 (inactive),-0.0106,-0.0996,0.338,1.35,0.2,0.793,-1.5,0.0021,-1.51,0.197,-0.142,-0.126,0.0865,-0.361,2.89,-0.913,0.1,-1.13 (inactive)
C=CCOC(=O)[C@H]1[C@@H]2C(=O)O[C@@H](c3ccccc3)[C@@H](c3ccccc3)N2[C@@H](c2ccc(OCCOC(=O)[C@@H]3C[C@@H]4C(=O)N[C@@H](CCCC[N+](C)(C)C)C(=O)N4[C@@H]3c3ccc(O)cc3)cc2)[C@]12C(=O)Nc1ccc(I)cc12,-0.691,0.61 (inactive),-0.0647,-0.0267,0.572,1.28,0.517,1.29,1.14,1.03,1.08,0.377,0.898,0.4,1.32,1.48,-1.77,1.01,0.422,-2.99 (inactive)
